Test results published in PubChem BioAssay (NCI).
Compounds without any hit were thinned out: in the full panel of roughly 83,000, 20% have a hit.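 Each cell line was grown in a 96-well plate and treated with one concentration of compound for 48 hours. Values below 10 were considered active.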 The source made the active and inactive calls.

Experiments:
Test in all cases: NCI-60 one-dose screen, 48 h (100 = growth as untreated, 0 = no growth, -100 = all killed)
Settings in all cases: 10 µM unless noted
[1] = tested on: T-47D breast
[2] = tested on: BT-549 breast
[3] = tested on: MDA-MB-435 melanoma
[4] = tested on: SW-620 colon
[5] = tested on: MCF7 breast
[6] = tested on: HCT-116 colon
[7] = tested on: HCC-2998 colon
[8] = tested on: KM12 colon

Measured: growth

COc1ccc(-c2ccc3c4c(cccc24)C(=O)N(N2C(=O)c4cccc5cccc(c45)C2=O)C3=O)cc1
inactive: [1] 98% | [2] 106% | [3] 98.8% | [4] 96.2% | [5] 15.6% | [6] 96.8% | [7] 114%

Cc1ccc(Cc2cnc(NC(=O)/C(C#N)=C/c3ccc(-c4ccc(Cl)cc4)o3)s2)cc1
inactive: [1] 64.7% | [2] 96.7% | [3] 94.4% | [4] 93.9% | [5] 81.8% | [6] 88.9% | [7] 103% | [8] 90.4%

NS(=O)(=O)c1ccc(Nc2nc(N/N=C/c3ccc([N+](=O)[O-])cc3)nc(Nc3ccccc3)n2)cc1
active: [5] 9.76%
inactive: [1] 14.1% | [2] 18.5% | [3] 33.2% | [4] 18.2% | [6] 16.5% | [7] 19.6% | [8] 37.5%

CCN(CC)CCN1C(=O)c2c(c3c4cc(Br)ccc4[nH]c3c3ccc4ccccc4c23)C1=O
active: [1] -34.5% | [3] -94.7% | [4] -61.6% | [5] -80% | [6] -80.1% | [7] -89.5%
inactive: [2] 61.8%

CN1CCN(c2nc(-c3cnc4ccccc4n3)cc3ccccc23)CC1
active: [7] -26.4%
inactive: [1] 68.9% | [2] 85.7% | [3] 27.1% | [4] 11.5% | [5] 54.9% | [6] 21.4% | [8] 88.1%

N/C(=N\OC(=O)CSc1nc2ccccc2s1)c1ccc2ccccc2c1
inactive: [1] 97.7% | [2] 100% | [3] 104% | [4] 100% | [5] 94.2% | [6] 103% | [7] 107% | [8] 103%

CCc1ccc(NC(=O)N[C@@H](Cc2cccc(F)c2)C(=O)N[C@@H]2C(=O)N3CCC[C@H]3C(=O)N3CCCC[C@H]3C(=O)N[C@@H](C)C(=O)N3C[C@H](C)C[C@H]3C(=O)O[C@H]2C)c(F)c1
inactive: [1] 29.6% | [2] 17.9% | [3] 19.2% | [4] 34.4% | [5] 15.2% | [8] 33.6%
active: [6] 3.62% | [7] 5.04%

O=C1[C@@H]2Cc3c([nH]c4ccccc34)[C@H](c3c(Cl)cccc3Cl)N2C(=O)CN1C1CCN(Cc2c(F)cccc2F)CC1
inactive: [1] 94.9% | [2] 80.4% | [3] 85.1% | [4] 72.1% | [5] 40.4% | [6] 15.7% | [7] 63.8% | [8] 74.5%

Cc1ccc(/C=C/CC(=O)Nc2ccc(C(=O)Nc3ccc(F)cc3N)cc2)cn1
inactive: [1] 28.6% | [2] 73% | [3] 47.2% | [4] 46.3% | [5] 39.6% | [6] 39% | [7] 64.6% | [8] 75.2%

C#C[C@]1(O)CC[C@H]2[C@@H]3CC=C4c5sc(Nc6cccc(C)n6)nc5CC[C@]4(C)[C@H]3CC[C@@]21C
active: [3] -41.5% | [4] -22.6% | [5] -41.5%
inactive: [1] 37.7% | [2] 23.1% | [6] 14.4%

O=C1c2c(c3c4cc(Br)ccc4[nH]c3c3ccc4ccccc4c23)C(=O)N1CCN1CCCCC1
active: [3] -41.8% | [5] -35.6% | [6] -61.8% | [7] 2.69%
inactive: [1] 43.3% | [2] 91% | [4] 10.5%

C=CCn1c(SCC(=O)Nc2cccc(C(=O)/C=C/c3ccc(Cl)cc3)c2)nc2ccccc2c1=O
inactive: [1] 78.6% | [2] 94.6% | [3] 92.3% | [4] 77.4% | [5] 28.3% | [6] 15.4% | [7] 94.8% | [8] 88%

N#Cc1c(-c2cccs2)cc(-c2cnccn2)nc1SCC(=O)NNC(=S)Nc1ccc(F)cc1
inactive: [1] 102% | [2] 118% | [3] 101% | [4] 105% | [5] 86.1% | [6] 102% | [7] 109% | [8] 101%

CCOC(=O)c1nn(-c2ccccc2)c(=O)c2c(N)c(C#N)c(-c3cccs3)cc12
inactive: [1] 76.7% | [2] 107% | [3] 90.3% | [4] 79.3% | [5] 74.6% | [6] 52.8% | [7] 78.2% | [8] 80.4%

O=C1c2c(c3c4cccnc4[nH]c3c3ccc4ccccc4c23)C(=O)N1CCN1CCCCC1
inactive: [1] 46.4% | [2] 84.4% | [3] 69% | [4] 41.3% | [5] 14.5% | [6] 36.9% | [7] 70% | [8] 99.6%

O=C1c2c(c3c4cccnc4[nH]c3c3ccc4ccccc4c23)C(=O)N1CCN1CCOCC1
inactive: [1] 65.5% | [2] 65.6% | [3] 67.7% | [4] 47.1% | [5] 15.9% | [6] 58.1% | [7] 82%

C#C[C@]1(O)CC[C@H]2[C@@H]3CC=C4c5sc(Nc6ccc(OC)nc6)nc5CC[C@]4(C)[C@H]3CC[C@@]21C
active: [4] -20.8% | [5] 4.25% | [6] -48.6%
inactive: [1] 21.2% | [2] 33.3% | [3] 48.1% | [7] 65.5% | [8] 19.6%

CC1CCN(S(=O)(=O)c2ncsc2-c2ccccc2)CC1
inactive: [1] 90.7% | [2] 73.5% | [3] 95.5% | [4] 100% | [5] 72.3% | [6] 87.5% | [7] 97.4% | [8] 94.8%

O=C(CN1C(=O)S/C(=C\c2ccccc2)C1=O)Nc1ccc(C(=O)/C=C/c2cc3ccccc3nc2Cl)cc1
inactive: [1] 54.6% | [2] 60.9% | [3] 82.9% | [4] 98% | [5] 26.6% | [7] 97.8% | [8] 87.7%
active: [6] -64.1%

CCNC(=NCCCN(C)C)N/C(N)=N/c1nc2ccccc2s1
inactive: [1] 94.7% | [2] 97.1% | [3] 93.8% | [4] 103% | [5] 82.8% | [6] 76.4% | [7] 98.1% | [8] 93.9%

CC(C)=CCc1c(O)c(CC=C(C)C)c2c(c1O)C(=O)C1=C[C@@H]3C[C@H]4C(C)(C)O[C@@](C/C=C(\C)C(=O)O)(C3=O)[C@@]14O2
active: [1] 1.27% | [2] -8.98% | [3] -5.58% | [4] -34.6% | [5] -5.87% | [6] -35.8% | [7] -87.1% | [8] -18.4%

COc1ccc(/C=N/Nc2nc(Nc3ccccc3)nc(Nc3ccc(S(N)(=O)=O)cc3)n2)cc1
inactive: [1] 63.1% | [2] 85.7% | [3] 76.6% | [4] 72.4% | [5] 41% | [6] 50.2% | [7] 87% | [8] 74.4%

O=C1Nc2cc(OC(F)(F)F)ccc2Oc2ccc(-c3ccnc(N4CCNCC4)c3)cc21
active: [1] -61.9% | [2] -4.26% | [3] -95.7% | [4] -91.8% | [5] -55.7% | [6] -91.4% | [7] -76.8% | [8] -10.6%

CCOP(=O)(OCC)OC[C@]12CCC(C)(C)C[C@H]1C1=CC[C@@H]3[C@@]4(C)C/C(=C\c5cccnc5)[C@H](OP(=O)(OCC)OCC)C(C)(C)[C@@H]4CC[C@@]3(C)[C@]1(C)CC2
active: [5] 6.1%
inactive: [1] 16.1% | [2] 33.4% | [3] 31.2% | [4] 25.9% | [6] 11.1% | [7] 33.1% | [8] 23.6%

CCn1c2ccc(/C=N/OCCCN(C)C)cc2c2cc(/C=N/OCCCN(C)C)ccc21
active: [3] -48.9% | [4] -47.3% | [5] -92% | [6] -72.2% | [7] -49.4%
inactive: [1] 105% | [2] 60.9% | [8] 17.1%

C=CCn1c(SCC(=O)Nc2cccc(C(=O)/C=C/c3ccccc3Cl)c2)nc2ccccc2c1=O
inactive: [1] 74.5% | [2] 99.7% | [3] 89.1% | [4] 67.2% | [5] 24.4% | [7] 100% | [8] 80.2%
active: [6] -86.9%

COc1ccc(-c2nc(SCCC(C)C)nc(N/N=C\c3ccc(O)cc3)c2C#N)cc1
inactive: [1] 76.7% | [2] 67.5% | [3] 49.5% | [4] 54.1% | [5] 40.3% | [6] 39.6% | [7] 86.8% | [8] 67%

C[C@H]1[C@H](C)CC[C@]2(COC(=O)c3cccnc3)CC[C@]3(C)C(=CC[C@@H]4[C@@]5(C)CCCNC(C)(C)[C@@H]5CC[C@]43C)[C@H]12
inactive: [1] 61% | [2] 76.5% | [3] 68.5% | [4] 39.1% | [5] 67.3% | [6] 33.5% | [7] 49.6% | [8] 68.9%

COc1ccc(-c2nc(SCC(C)C)nc(N/N=C\c3cccc([N+](=O)[O-])c3)c2C#N)cc1
inactive: [1] 64% | [2] 64.1% | [3] 67.3% | [4] 56.9% | [5] 61.6% | [6] 30.1% | [7] 80.3%

C(=C(\C1=NCCN1)n1cnc2ccccc21)/c1cccc2ccccc12
inactive: [1] 82.4% | [2] 107% | [3] 74% | [4] 102% | [5] 57.3% | [6] 88% | [7] 92.9% | [8] 42.5%

CCCCCCCCNC(=O)c1ccc(Cn2c(CCCC)nc3c(N)nc4ccccc4c32)cc1
inactive: [2] 92.7% | [7] 15.5% | [8] 42.1%
active: [1] -38.2% | [3] -83.1% | [4] -39.6% | [5] -78% | [6] -84.2%
